Screening results from PubChem BioAssay.
ROCK2 blocker = ROCK2 (human) kinase inhibition; purified ROCK2, Kinase-Glo ATP depletion luminescence; inhibition, % at 6 µM; 0.35% of 60,000 active;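 active = inhibition above the screen-wide mean inhibition plus 3 SD, cut at about 18% in these data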
PKA kinase inh = PKA (human) kinase inhibition; AID 524; 0.1% of 65,000 active; P17612; PKA Kemptide phosphorylation, Kinase-Glo ATP luminescence; inhibition, % at 6 µM;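 active = inhibition above the screen-wide mean inhibition plus 3 SD, cut at about 21% in these data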
PLK1 PBD inh = blocks phosphopeptide binding to human Plk1 polo box domain; P53350; Plk1 PBD phosphopeptide binding, fluorescence polarization; inhibition, %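 (tested at about 20 µM)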; 0.13% of 97,000 active; in the data active = inhibition above about 34%, passing the limit was not always enough
Target sequence (P53350 whole entry, looked up, the tested form may be a part): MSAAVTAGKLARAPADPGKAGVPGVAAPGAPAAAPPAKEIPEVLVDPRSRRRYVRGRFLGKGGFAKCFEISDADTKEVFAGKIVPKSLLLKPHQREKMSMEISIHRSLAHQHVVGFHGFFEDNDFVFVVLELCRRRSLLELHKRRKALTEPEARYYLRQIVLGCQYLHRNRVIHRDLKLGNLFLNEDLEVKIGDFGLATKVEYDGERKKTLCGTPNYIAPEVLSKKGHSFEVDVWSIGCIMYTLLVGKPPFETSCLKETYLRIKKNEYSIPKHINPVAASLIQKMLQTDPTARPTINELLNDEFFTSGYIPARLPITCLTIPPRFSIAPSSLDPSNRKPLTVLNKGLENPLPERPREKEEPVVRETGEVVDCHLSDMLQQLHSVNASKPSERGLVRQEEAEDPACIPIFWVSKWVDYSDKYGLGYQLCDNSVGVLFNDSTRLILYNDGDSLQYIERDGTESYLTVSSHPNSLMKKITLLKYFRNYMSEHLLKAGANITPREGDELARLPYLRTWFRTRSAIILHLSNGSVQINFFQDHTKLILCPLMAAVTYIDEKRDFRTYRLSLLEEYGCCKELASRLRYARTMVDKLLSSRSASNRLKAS
PLK1 kinase inh = PLK1 (human) kinase inhibition. inhibition, % at 10 µM. recombinant PLK1 kinase, TR-FRET peptide phosphorylation. 0.53% of 97,000 active. P53350;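 active = inhibition of 50% or more in the single-concentration screen; inactive = inhibition below 50%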
PLK1 confirm = PLK1 (human) kinase inhibition, confirmed; AID 744; shares compounds with PLK1 kinase inh; inhibition, % at 10 µM; 20% of 210 active; recombinant PLK1 kinase, TR-FRET peptide phosphorylation;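 active = inhibition at or above 50% in each of two repeat confirmation tests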
TR-FRET interf = Plk1 assay compound interference counter-screen hit; shares compounds with PLK1 kinase inh; Plk1 TR-FRET assay interference, compound added post-reaction; inhibition (interference), % at 10 µM; 210 tested, under 10 active;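 active = both duplicate runs show 50% or greater inhibition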
Numbers stand for hits; . = inactive; / = not tested or not shown. In the library only some 0.74% were active in any assay of this set; here they are far more common.

SMILES | ROCK2 blocker | PKA kinase inh | PLK1 PBD inh | PLK1 kinase inh | PLK1 confirm | TR-FRET interf
COC(=O)CCc1c(C)nc(N)[nH]c1=O | / | / | . | . | / | /
NC1=CC(=O)c2cccc3cccc1c23 | . | . | . | 78 | . | .
O=c1c2ccccc2nc(-c2ccc(Cl)cc2)n1C1CCS(=O)(=O)C1 (stereo not drawn) | / | / | . | . | / | /
CCn1cc(/C=N/NS(=O)(=O)c2ccc(OC)cc2)c(C)n1 | / | / | . | . | / | /
Cn1ncc(N)c1C(=O)Nc1cccc(C(F)(F)F)c1 | . | . | / | / | / | /
COc1cc(CNC2CCCC2)cc(Cl)c1OCc1ccccc1F | / | / | . | . | / | /
CCOC(=O)c1[nH]c(C)c(C(=O)NCCCOC(C)C)c1C | . | . | / | / | / | /
CCCc1nc(SCc2cccnc2)c2c(=O)n(C)c(=O)n(C)c2n1 | . | . | . | . | / | /
CCc1cc(=O)oc2cc(OCC(=O)N(CC)CC)c(Cl)cc12 | . | . | . | 72 | . | .
OCCN1CCN(c2ncnc3ccc(Br)cc23)CC1 | . | . | . | 79 | . | .
Cc1cc(C)c(NC(=O)c2ccc(S(=O)(=O)N3CCOCC3)cc2)c(C)c1 | . | . | . | 72 | . | .
Cc1ccc(-c2nc(CS(=O)CC(=O)NCCCN3CC(C)CC(C)C3)c(C)o2)cc1 (stereo not drawn) | . | . | . | 76 | . | .
CCOC(=O)c1sc2nc[nH]c(=O)c2c1C | / | / | . | 79 | 73 | .
CC1Cc2ccccc2N1C(=O)c1cnc2n(c1=O)CCS2 (stereo not drawn) | . | . | . | 70 | . | .
CCc1c(C)sc2nc(C(C)C)nc(SCC(=O)N3CCc4ccccc4C3)c12 | / | / | . | . | / | /
Cc1nn2c(=O)cc(CSc3nc4ccccc4[nH]3)nc2s1 | . | . | . | 74 | . | .
COC(=O)CSc1nc2cc(OC)ccc2cc1C#N | . | . | . | 87 | . | .
NC(=O)CSc1nnc(CCc2nc3ccccc3[nH]2)n1-c1ccccc1 | / | / | . | . | / | /
CCc1nc2n[nH]c(N)c2c2c1CSC(C)(C)C2 | . | . | . | 77 | 72 | .
O=C(COc1ccc(S(=O)(=O)N2CCCCC2)cc1)NCc1cccnc1 | / | / | . | . | / | /
Cc1c(C(=O)N2CCC(C)CC2)sc2ncnc(N3CCN(c4ccccc4)CC3)c12 | / | / | . | . | / | /
Cc1cc(NC(=O)c2cnn3cccnc23)nn1CC(=O)Nc1cccnc1 | . | . | . | . | / | /
O=C(CN1CCN(S(=O)(=O)c2ccccc2)CC1)Nc1ccc(Cl)c(Cl)c1 | / | / | . | . | / | /
CCc1cc(=O)oc2cc(OCC(=O)O)c(Cl)cc12 | . | . | . | . | / | /
C=CCc1ccc(OCCOc2cccc3ccc(C)nc23)c(OC)c1 | / | / | . | . | / | /
SMILES | ROCK2 blocker | PKA kinase inh | PLK1 PBD inh | PLK1 kinase inh | PLK1 confirm | TR-FRET interf
COc1ccc(/C=C(/C#N)c2cccnc2)cc1OC | . | . | / | / | / | /
COc1cc(/C=C(\C#N)c2[nH]nc(N)c2C#N)cc(OC)c1O | / | / | . | 78 | 66 | .
CCOC(=O)c1[nH]c(C)c(C(=O)NCCN2CCOCC2)c1C | . | . | . | 74 | . | .
COC(=O)C1C2C=CC3(CN(c4cccc(Cl)c4)C(=O)C13)O2 (stereo not drawn) | . | . | . | 74 | . | .
O=C1CC(N2CCN(c3nc4ccccc4s3)CC2)C(=O)N1c1cccc(F)c1 (stereo not drawn) | / | / | . | . | / | /
NNc1ncnc2c1cnn2-c1ccccc1 | / | / | . | 75 | 68 | .
O=C(Cn1nc(Cc2ccncc2)c2ccccc2c1=O)N1CCN(C(=O)c2ccco2)CC1 | . | . | . | . | / | /
Cc1ccc(N(C)C(=O)N2CCN(S(=O)(=O)c3ccc(C)cc3)CC2)cc1 | . | . | . | 72 | . | .
COc1ccc(-c2nc(CS(=O)CC(=O)NCCCN3CC(C)CC(C)C3)c(C)o2)cc1OC (stereo not drawn) | . | . | . | . | / | /
COc1cc(-c2nnc(SCc3cc(=O)oc4cc(O)c(O)cc34)o2)cc(OC)c1OC | / | / | . | 77 | . | .
O=c1c(Cl)nc2cc(Cl)ccc2n1CCNc1ncc(C(F)(F)F)cc1Cl | / | / | . | . | / | /
CCc1cccc2c(C=C(C#N)C#N)cn(CC(=O)N3CCCCCC3)c12 | / | / | . | . | / | /
CC1CCN(CC(O)COc2ccc(F)cc2)CC1 (stereo not drawn) | . | . | . | 75 | . | .
COc1cc(C2C(C(=O)OC(C)C)=C(C)Nc3ncnn32)cc(OC)c1OC (stereo not drawn) | . | . | . | 81 | . | .
O=C(NCCCN1CCOCC1)c1cc(-c2ccc3c(c2)OCO3)nc2ccccc12 | . | . | . | 72 | . | .
CCC1(C)Cc2c(sc3nnn(Cc4ccccc4Cl)c(=O)c23)CO1 (stereo not drawn) | / | / | . | . | / | /
CCCc1nc2n[nH]c(N)c2c2c1CCCC2 | . | . | . | . | / | /
Cc1ccc(-n2nnnc2SCC(=O)N2CC(=O)Nc3ccccc32)cc1 | / | / | . | . | / | /
COc1ccc2[nH]c(=O)c(CN(CCO)S(=O)(=O)c3ccc4c(c3)OCCO4)cc2c1 | . | . | / | / | / | /
Cc1ccc(-n2c(SCC(N)=O)nnc2-c2ccc(S(=O)(=O)N3CCCCC3)cc2)c(C)c1 | / | / | . | . | / | /
CC1(C)NC(=O)N(CC(O)COc2cc3ccccc3cc2C(=O)N2CCCCC2)C1=O (stereo not drawn) | . | . | . | . | / | /
CC1CCN(CC(O)COc2cccc(F)c2)CC1 (stereo not drawn) | . | . | . | 74 | . | .
O=C(Nc1cccnc1)c1cnn2cccnc12 | . | . | . | 76 | 63 | .
CCOc1ccc(C2c3c(oc4ccccc4c3=O)C(=O)N2CCCN2CCOCC2)cc1OCC (stereo not drawn) | . | . | . | 74 | . | .
Cc1cc(C(=O)NCCC(c2ccccc2)c2ccccc2)c(C)o1 | / | / | . | . | / | /
SMILES | ROCK2 blocker | PKA kinase inh | PLK1 PBD inh | PLK1 kinase inh | PLK1 confirm | TR-FRET interf
COc1cccc(-c2nc(CS(=O)CC(=O)O)c(C)o2)c1 (stereo not drawn) | . | . | . | . | / | /
c1ccc2c(-c3ccncc3)c[nH]c2c1 | 89 | 65 | . | 78 | 71 | .
Cn1c(=O)c2c(SCc3cccnc3)nc(CC(C)(C)C)nc2n(C)c1=O | . | . | . | 73 | . | .
O=C(c1ccco1)N1CCN(c2ncccn2)CC1 | . | . | . | 76 | . | .
CCCc1nc2n[nH]c(N)c2c2c1CCC2 | / | . | / | / | / | /
COc1ccc(C2C(C(C)=O)=C(C)Nc3ncnn32)cc1OC (stereo not drawn) | . | . | . | . | / | /
Cc1ccc2c(c1)C(c1ccccc1)N(C(=O)C(C)C)CC(=O)N2 (stereo not drawn) | . | . | . | 71 | . | .
OC(CN1C2=NCCCN2c2ccccc21)c1ccc(Cl)cc1 (stereo not drawn) | . | . | . | 80 | . | .
COc1ccc(S(=O)(=O)Cc2ccc(C(=O)N3CCN(c4cccc(C)c4)C(C)C3)o2)cc1 (stereo not drawn) | . | . | . | 73 | . | .
C=CCn1c(CCNC(=O)c2ccccc2F)nnc1SCC(=O)Nc1nc2ccccc2s1 | / | / | . | . | / | /
Nc1[nH]ncc1C(=O)Nc1cccc(C(F)(F)F)c1 | . | . | . | 78 | 75 | .
CCOc1ccc(-c2nc(CSCC(=O)N3CCN(C(=O)c4ccco4)CC3)c(C)o2)cc1 | . | . | . | 74 | . | .
